Results published in PubChem BioAssay (NCI).
Several values for one entry are separate records, joined by “and”; a condition that tells them apart may be missing. Identical values can stand only once. Compounds without any hit were thinned out: in the full panel of roughly 83,000, 20% have a hit.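 Testing used 96-well plates and a 48-hour single-concentration exposure. Example: -40 means 40% of the starting cells died.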 Activity calls are given as the source filed them. The calls were made as follows: active = growth percent below 10; inactive = the rest.

tested on: OVCAR-8 ovarian; experiment: NCI-60 one-dose screen, 48 h (100 = growth as untreated, 0 = no growth, -100 = all killed); conditions: 10 µM unless noted

SMILES | growth
Cc1ccc(Cl)cc1NC(=O)N/C(N)=N/c1nc2ccccc2s1 | -51.4% (active)
Nc1cc(-c2c[nH]c3ccc(Cl)cc23)nc2cc(-c3c[nH]c4ccccc34)nn12 | -4.93% (active)
COc1cc(CNC(=O)C[C@H](C)CCC=C(C)C)ccc1OCc1cn(-c2ccc(Cl)c(Cl)c2)nn1 | 46.3% (inactive)
C[C@@H](Nc1c(C#N)cnc2ccc(-c3cnc4[nH]ncc4c3)cc12)c1ccccc1 | 24.4% (inactive)
COc1ccc(C2=NN(C(=O)[C@H]3[C@@H](c4ccco4)c4sc(=O)[nH]c4S[C@@H]3C)C(c3ccc4ccccc4c3)C2)cc1 (stereo not given in full) | 28% (inactive)
Cc1cc(C)c2[nH]c(=O)c(C(c3nnnn3Cc3ccc4c(c3)OCO4)N3CCN(C)CC3)cc2c1 (stereo not given) | 114% (inactive)
COc1ccc(NC(=O)N/N=C/c2c[nH]c3ccccc23)cc1 | 20.5% (inactive)
COc1ccc2[nH]c(O)c(N=NC(=O)c3ccc4nc(-c5ccc(Cl)cc5)[nH]c4c3)c2c1 | 48.4% (inactive)
Cc1ccc(O)cc1Nc1nc(SCCN2CCOCC2)nc2c1cnn2CC(Cl)c1ccc(Br)cc1 (stereo not given) | 20.7% (inactive)
CCOc1ccccc1[C@H]1C(C(=O)c2ccc(Cl)cc2)C2(N[C@@H]1c1ccccc1)C(=O)Nc1ccc(Br)cc12 (stereo not given in full) | 12.1% (inactive)
CC1(C)CC(=O)C2=C(C1)OC(N)=C(c1nc3ccccc3[nH]1)C2c1ccc(Cl)cc1 (stereo not given) | 69.2% (inactive) and 108% (inactive)
COc1ccc(-c2cc(C(=O)N=Nc3c(O)[nH]c4ccc(Cl)cc34)c3ccccc3n2)cc1OC | 110% (inactive)
COc1ccc2c(c1)c(-c1cc(N)n3nc(-c4c[nH]c5ccccc45)cc3n1)cn2C | -74.7% (active)
Cc1ccc2c(c1)nc(-c1ccccc1)n2CC(=O)N=Nc1c(O)[nH]c2ccc(Cl)cc12 | -66.9% (active)
CS(=O)(=O)Nc1cccc(-n2c(COc3ccc(OC(F)(F)F)cc3)nc3ccccc32)c1 | 93.1% (inactive) and 110% (inactive)
Oc1ccc(Cl)c(Nc2nc(SCCN3CCOCC3)nc3c2cnn3CC(Cl)c2ccc(Br)cc2)c1 (stereo not given) | 16.5% (inactive)
COc1ccccc1NC(=O)N/N=C/c1c[nH]c2ccccc12 | 19.3% (inactive)
Nc1cccc(-n2c(COc3ccc(I)cc3)nc3ccccc32)c1 | 93.4% (inactive) and 106% (inactive)

SMILES | growth
O=C1CCC(N2C(=O)c3cccc(NCCCCCC(=O)N4CCN(c5ccc6nc7c(nc6c5C(F)(F)F)C(=O)c5ncccc5C7=O)CC4)c3C2=O)C(=O)N1 (stereo not given) | -53.3% (active)
OCCn1cc(-c2nc3ccc4[nH]ncc4c3c3c2CCCC3)cn1 | 44.7% (inactive)
Cc1ccc(N=Nc2c(N)nn3c(-c4cc5cc(Br)ccc5oc4=O)ccnc23)cc1 | 54% (inactive)
COc1ccc(C(=O)C[n+]2cccc3c4ccccc4ccc32)cc1 | 25.9% (inactive)
CCCCCCCCCc1ccc(C(=O)Nc2cc(C)ccc2C(=O)OC)cc1 | 110% (inactive)
Cc1nc(Nc2ccccn2)sc1C1=NNC(c2ccccc2F)C1 (stereo not given) | 68% (inactive)
NS(=O)(=O)c1ccc(Nc2nc(N/N=C/c3cc(Br)c(O)c(Br)c3)nc(Nc3ccccc3)n2)cc1 | 57.7% (inactive)
C=CC(=O)Nc1ccc(C(=O)/C=C/c2ccc(N(C)C)cc2)c(O)c1 | -8.4% (active)
CCCCCCCCc1ccc(C(=O)Nc2cccc(O)c2)cc1 | 83% (inactive)
Clc1ccc(-c2nc3c4c(-c5ccccc5)c(-c5ccccc5)n(Cc5ccccc5)c4ncn3n2)cc1 | 11.6% (inactive)
Nc1nn2c(-c3cc4cc(Br)ccc4oc3=O)ccnc2c1N=Nc1ccc(S(N)(=O)=O)cc1 | 79% (inactive)
Cc1ccc(C(=O)Nc2cc(-n3ccnc3)cc(C(F)(F)F)c2)cc1-n1cc(-c2cnc3cccnn23)nn1 | 103% (inactive)
Cc1cccc(C)c1Nc1nnc(-c2c[nH]c3ccccc23)o1 | 101% (inactive)
COc1cc(CNC(=O)C[C@H](C)CCC=C(C)C)ccc1OCc1cn(-c2cccc(C(F)(F)F)c2)nn1 | 28.1% (inactive)
CC1=C(C(=O)OCc2ccccc2)C(c2ccc(N(C)C)cc2)n2c(nc3ccccc32)N1 (stereo not given) | 95.6% (inactive)
CCc1ccc(SC2c3cc(OC)ccc3Oc3nc(N)c(C#N)c(N)c32)cc1 (stereo not given) | 0.0543% (active)
CCCn1c(NC(=O)c2cccc(C(N)=O)c2)nc2cc(CN3CCCCC3)ccc21 | 117% (inactive)
